The sample as a whole holds a higher share of hits than the screen did.
Sm TGR block: qHTS Assay for the Inhibitors of Schistosoma Mansoni Peroxiredoxins; Schistosoma mansoni thioredoxin glutathione reductase (TGR), Q962Y6; purified TGR, DTNB reduction, TNB absorbance 405 nm; Potency, µM (top dose mostly 114 µM), for the others: top-dose activity change, negative = inhibition, hits mostly inhibitors; 360,000 compounds, 3% hits; further: potency means the concentration at half of the fitted maximal effect; on the % scale 0 is the no-effect control and ±100 the full control effect; nearly all actives have a fitted effect of over 60% in size
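Kinetic colorimetric format: TGR-catalysed, NADPH-driven DTNB reduction monitored via TNB absorbance. Enzyme dispensed at 20 nM; compound exposure 15 min at room temperature before reaction start.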
CHX counter: Cycloheximide Counterscreen for Small Molecule Inhibitors of Shiga Toxin; cell reporter, cycloheximide protein synthesis inhibition counterscreen; max response, %; 300,000 compounds, 12% hits; in the data active means max response mostly above about 13%, no sharp cut-off; inactive means mostly below about 14%; further: read at 38.3 µM for the half of the compounds with a filed dose; 0% is about no effect
Tb PYK inh: qHTS of Trypanosoma Brucei Inhibitors; TbPYK enzyme, Kinase-Glo Plus ATP luminescence, 45 min; Potency, µM (titrated, usually from 76.8 µM), without a hit: at the highest dose activity, negative = inhibition, most hits filed as inhibitors; 410,000 compounds, 0.12% hits; AID 624173, 2012; further: potency means the concentration at half of the fitted maximal effect; on the % scale 0 is the no-effect control and ±100 the full control effect; nearly all actives have a fitted effect of over 50% in size
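TbPYK + substrate in 50 mM TEA pH 7.2, 100 mM KCl, 10 mM MgCl2, 0.05% BSA, 0.01% Tween-20; cpd pinned; ADP 130 uM final; 45 min RT; Kinase-Glo Plus 10 min; luminescence endpoint.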
LmPK inh: qHTS Assay for Inhibitors of Leishmania Mexicana Pyruvate Kinase (LmPK); purified LmPK, Kinase-Glo ATP luminescence, 1 h; Potency, µM (doses to about 57.5 µM), for inactives: at the top dose activity change, negative = inhibition, actives largely listed as inhibitors; 290,000 compounds, 0.37% hits; AID 1721, 2009; further: potency means the concentration at half of the fitted maximal effect; on the % scale 0 is the no-effect control and ±100 the full control effect
Target sequence (Q27686 whole entry, looked up): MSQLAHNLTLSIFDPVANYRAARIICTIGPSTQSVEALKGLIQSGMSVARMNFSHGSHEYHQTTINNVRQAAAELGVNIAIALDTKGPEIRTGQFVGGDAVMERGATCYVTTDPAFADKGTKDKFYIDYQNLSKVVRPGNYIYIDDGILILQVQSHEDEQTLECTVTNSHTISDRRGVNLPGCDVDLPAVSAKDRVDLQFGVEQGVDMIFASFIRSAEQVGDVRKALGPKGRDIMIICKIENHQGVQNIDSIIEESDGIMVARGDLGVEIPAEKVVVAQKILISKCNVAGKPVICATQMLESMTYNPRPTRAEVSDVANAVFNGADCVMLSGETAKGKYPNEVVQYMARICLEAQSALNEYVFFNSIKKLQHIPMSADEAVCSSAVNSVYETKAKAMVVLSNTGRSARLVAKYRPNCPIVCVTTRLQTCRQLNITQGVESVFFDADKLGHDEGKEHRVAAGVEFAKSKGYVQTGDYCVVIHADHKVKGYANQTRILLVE
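Pyruvate kinase activity monitored as ATP production (luciferase luminescence). Conditions: 0.1 nM enzyme, 0.5 mM PEP, 0.1 mM ADP, 1 h, RT; normalized against uninhibited and no-enzyme wells.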
Giardia FBPA inh-1: qHTS Assay for Inhibitors of Fructose-1,6-bisphosphate Aldolase from Giardia Lamblia; A8B2U2; purified Giardia FBPA; Potency, µM (top dose mostly 59.6 µM), for the others: top-dose activity, negative = inhibition, hits mostly inhibitors; 290,000 compounds, 0.71% hits; AID 2451, 2010; further: potency means the concentration at half of the fitted maximal effect; on the % scale 0 is the no-effect control and ±100 the full control effect; nearly all actives have a fitted effect of over 55% in size
Target sequence (A8B2U2 whole entry, looked up): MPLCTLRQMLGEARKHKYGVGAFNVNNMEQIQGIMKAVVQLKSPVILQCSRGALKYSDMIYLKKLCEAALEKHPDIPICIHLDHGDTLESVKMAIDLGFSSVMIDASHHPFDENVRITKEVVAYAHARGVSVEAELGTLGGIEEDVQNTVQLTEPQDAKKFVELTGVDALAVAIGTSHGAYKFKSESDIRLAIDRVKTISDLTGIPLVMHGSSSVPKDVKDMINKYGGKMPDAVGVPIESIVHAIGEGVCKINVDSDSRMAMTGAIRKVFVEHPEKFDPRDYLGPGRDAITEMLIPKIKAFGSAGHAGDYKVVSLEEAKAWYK
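40 nM FBPA preincubated 10 min at RT with compound (up to 57.5 uM final), then substrate plus GAPDH/TPI/NAD/arsenate coupling and diaphorase/resazurin added. Fluorescence read after 20 min at RT, 525/598 nm.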
Shiga toxin inh: A qHTS for Small Molecule Inhibitors of Shiga Toxin. inhibition, % at 38.7 µM. Vero cells, Shiga toxin protein synthesis inhibition reporter. 290,000 compounds, 9.2% hits; in the data active means inhibition mostly above about 28%, no sharp cut-off; inactive means mostly below about 43%; further: 0% is about no effect
Giardia growth: qHTS Assay for Inhibitors of Fructose-1,6-bisphosphate Aldolase from Giardia Lamblia: Giardia lamblia growth inhibition; AID 2785, 2010; Potency, µM (series often up to 57.5 µM), without a hit: at the highest dose activity change, negative = inhibition, usual class: inhibitors; 1,500 compounds, 5% hits; Giardia lamblia trophozoite growth inhibition; shares compounds with Giardia FBPA inh-1;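 further: potency means the concentration at half of the fitted maximal effect; trophozoites exposed to compound for 48 h at 37 °C; on the % scale 0 is the no-effect control and ±100 the full control effect; nearly all actives have a fitted effect of over 70% in size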
Mammalian tox: qHTS Assay for Inhibitors of Fructose-1,6-bisphosphate Aldolase from Giardia Lamblia: Mammalian cellular toxicity. shares compounds with Giardia FBPA inh-1. mammalian cell viability counter-screen, qHTS. Potency, µM (highest dose often 57.5 µM), for the others: top-dose viability change, negative = toxicity, usual class: inhibitors. 1,500 compounds, 4% hits;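 further: Chinese hamster ovary cells used as mammalian cytotoxicity surrogate; viability measured as cellular ATP by luminescence; potency means the concentration at half of the fitted maximal effect; compound exposure lasted 48 h before reading; on the % scale 0 is the no-effect control and ±100 the full control effect; nearly all actives have a fitted effect of over 60% in size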
Giardia FBPA inh-2: qHTS Assay for Inhibitors of Fructose-1,6-bisphosphate Aldolase from Giardia Lamblia: Primary screen confirmation. Potency, µM (highest dose often 57.5 µM), inactives show at the highest dose activity change, negative = inhibition, most hits filed as inhibitors. AID 2787, 2010. shares compounds with Giardia FBPA inh-1. purified Giardia aldolase enzyme activity, qHTS. 1,500 compounds, 5% hits; further: potency means the concentration at half of the fitted maximal effect; on the % scale 0 is the no-effect control and ±100 the full control effect; nearly all actives have a fitted effect of over 45% in size
Rabbit FBPA inh: qHTS Assay for Inhibitors of Fructose-1,6-bisphosphate Aldolase from Giardia Lamblia: Rabbit FBPA Selectivity | shares compounds with Giardia FBPA inh-1 | Rabbit muscle FBPA enzyme inhibition, selectivity counter-screen | Potency, µM (titrated, usually from 57.5 µM), without a hit: at the highest dose activity, negative = inhibition, usual class: inhibitors | 1,500 compounds, 4% hits; further: potency means the concentration at half of the fitted maximal effect; on the % scale 0 is the no-effect control and ±100 the full control effect; nearly all actives have a fitted effect of over 60% in size
GAPDH coupling: qHTS Assay for Inhibitors of Fructose-1,6-bisphosphate Aldolase from Giardia Lamblia: Coupling assay counterscreen confirmation; shares compounds with Giardia FBPA inh-1; GAPDH coupling enzyme counterscreen, biochemical, qHTS; Potency, µM (doses to about 57.5 µM), for the others: at the highest dose activity change, negative = inhibition, most hits filed as inhibitors; 1,500 compounds, 6% hits; AID 2795, 2010; further: potency means the concentration at half of the fitted maximal effect; on the % scale 0 is the no-effect control and ±100 the full control effect; nearly all actives have a fitted effect of over 55% in size
* = called active by the depositor; ? = inconclusive; . = no result shown; [ ] = dose if it differs, or a comment. Unless noted, the call rests on the fitted dose curve; in most records, active means well fitted curve in the direction sought with a large enough effect; inconclusive means small, poorly fitted or top-dose-only effect, or another doubt; inactive means no such curve, though single readings can be large; an effect the other way counts as inactive or inconclusive.

SMILES	Sm TGR block	CHX counter	Tb PYK inh	LmPK inh	Giardia FBPA inh-1	Shiga toxin inh	Giardia growth	Mammalian tox	Giardia FBPA inh-2	Rabbit FBPA inh	GAPDH coupling
COc1ccc(N2CCN(CC(O)COC(c3ccc(F)cc3)c3ccc(F)cc3)CC2)cc1 (stereo not drawn)	0.9%	-3.4	4.9%	-11.6%	15.8µM*	-3.2	4.0%[10.4 µM]	13.1%	-7.5%	-8.0%	3.4%
CCCNC(=O)C1CCC(Cn2c(=O)c3sccc3n(CC(=O)N3CCCC(C)C3)c2=O)CC1 (stereo not drawn)	6.6%	.	-4.0%	.	.	.	.	.	.	.	.
COc1cc(NC(=O)CSc2nc3ncnc(N)c3[nH]2)c(C(=O)O)cc1OC	-15.0%	-2.1	8.1%	1.5%	11.2µM*	3.5	5.6%	-13.6%	-1.6%	2.3%	2.3%
COCCCn1c(=O)c2ccccc2n2c(=S)[nH]nc12	6.7%	-1.8	?	9.2%	7.08µM*	25.9	-21.0%[38.3 µM]	-4.8%	7.1%	-2.2%	-15.9%
N#Cc1cc2cc3c(cc2nc1N1CCCCC1)OCCO3	-31.0%	21.8*	-16.6%	1.2%	6.29µM*	46.1	56.2µM*	-26.3%	-9.3%	-0.6%	-1.9%
CCOc1ccc(/C(CCC(=O)O)=N/NC(=S)NC(C)C)cc1	-2.8%	11.5	-12.5%	1.0%	15.8µM*	40.7	-16.4%	17.5%	3.8%	14.8%	9.5%
Cc1cc(C)cc(NC(=O)COC(=O)Cn2cnc3c2c(=O)n(C)c(=O)n3C)c1	-2.9%	.	0.7%	.	.	.	.	.	.	.	.
CC[C@H](C)[C@H](N)C(=O)N[C@@H](CC(N)=O)C(=O)N1CCC[C@H]1C(=O)N[C@H](C(=O)N[C@@H](Cc1ccc(O)cc1)C(=O)N[C@@H](CCCN=C(N)N)C(=O)N[C@@H](CC(C)C)C(=O)N[C@@H](CCCN=C(N)N)C(=O)N[C@@H](Cc1ccc(O)cc1)C(N)=O)[C@@H](C)CC	.	-5.3	.	.	-0.1%	-3.6	.	.	.	.	.
NC(=O)C1CCN(CC(=O)Nc2nccs2)CC1	0.8%	-1.8	4.6%	0.3%	3.55µM*	.	?	-5.6%	-24.8%	0.6%	13.9%
C[C@H](NC(=O)c1ccccc1)C(=O)Nc1nc(-c2ccccn2)cs1	3.2%	6.4	-7.8%	-1.6%	5.61µM*	18.7	?	-13.6%	0.8%	-3.0%	-2.9%
CC1=C(C#N)c2nc(N)c(C#N)c(C)c2/C1=C\c1ccc(OCC(=O)O)c(Cl)c1	?	-3.6	-11.5%	-1.1%	19.9µM*	-1.5	?	-2.9%	-16.7%	-12.3%	-5.7%
CC(C(=O)c1ccccc1)C(O)c1ccccn1 (stereo not drawn)	.	.	-18.9%	.	.	.	.	.	.	.	.
Nc1c(/C=C2/C=CC(=O)C(O)=C2)c(=O)nc2sc(CC(=O)N3CCCC3)nn12	-13.7%	6.4	0.0%	4.1%	7.94µM*	-8.9	-0.2%	5.5%	-17.6%	?	0.2%
O=C(Nc1ccc(NC(=O)c2ccco2)cc1)c1ccc2c(c1)OCO2	-21.0%	0.7	5.9%	-17.3%	1.5%	11.9	.	.	.	.	.
CN1CCO/C1=C(\C(Cl)=C(Cl)Cl)[N+](=O)[O-]	31.6µM*	-3.3	6.1%	-2.7%	17.7µM*	-6.2	-29.1%	-9.1%	-3.4%	4.6%	4.3%
Cc1ccccc1N1CCN(CC(=O)Nc2nccs2)CC1	0.0%	-2.6	1.2%	-0.4%	11.2µM*	-13.2	-15.3%	-4.2%	5.8%	6.3%	6.1%
CCOC(=O)c1cccc(NC(=O)CCc2c(C)nn(-c3ccc(N4CCCC4)nn3)c2C)c1	4.1%	.	-6.0%	.	.	.	.	.	.	.	.
CCOc1cc(/C=C2/C(=N)N3C(=NC2=O)SN=C3S(C)(=O)=O)ccc1OS(=O)(=O)c1ccccc1	-10.3%	-0.6	-4.9%	3.7%	.	-1.6	.	.	.	.	.
O=C(NCCc1ccccc1)c1ccc(CSc2nc3cccnc3n2Cc2ccccc2)cc1	0.5%	.	1.8%	.	.	.	.	.	.	.	.
CCOC(=O)N1CCN(Cc2ccccn2)CC1	2.2%	1.7	0.0%	-4.6%	14.1µM*	-4.2	33.5%	-9.9%	-0.2%	2.7%	6.1%
CC1=C(C#N)C(=O)N(C2CCS(=O)(=O)C2)C(=O)/C1=C\c1ccco1 (stereo not drawn)	8.91µM*	-2.5	.	?	9.98µM*	-8.7	11.6%[38.3 µM]	-5.5%	?	?	20.6µM*
Cc1nc(-n2nc(C)c(CCC(C)C)c2C)sc1C(=O)Nc1ccc(Br)cc1	-1.0%	.	-5.8%	.	.	.	.	.	.	.	.
COc1ccc(OCc2nn[nH]n2)cc1	-13.2%	1.4	3.2%	5.7%	25.1µM*	19.5	?	-6.1%	12.4%	7.4%	22.4%
Cc1ccc(C)n1C1CCS(=O)(=O)C1 (stereo not drawn)	-28.5%	-4.3	-2.9%	0.2%	-1.9%	4.1	.	.	.	.	.
COc1cc(NC(=O)CN(C)S(=O)(=O)c2cccs2)cc(OC)c1	2.9%	8.3	3.9%	1.8%	-3.7%	-8.1	.	.	.	.	.
COC(=O)C1=C(O)/C(=C\c2cc(C)n(-c3ccc(F)cc3)c2C)N=C1C	28.2µM*	31.1	-3.9%	1.2%[11.5 µM]	15.8µM*	75.3*	14.5%[10.4 µM]	-6.6%	-17.8%	-24.7%	-14.3%
COc1ccc(Cc2c(O)[nH]c(=S)[nH]c2=O)cc1	2.5%	-4.0	?	-2.4%	25.1µM*	-4.2	-13.1%[10.4 µM]	14.5%	-6.0%	10.8%	11.4%
Cc1cc(C)cc(NC(=O)C(=O)NCc2ccccn2)c1	8.9%	-1.7	-8.9%	-4.4%	8.9%	-5.5	.	.	.	.	.
COc1ccc(N)cc1-n1c(C)ccc1C	15.8µM*	25.1*	-22.3%	-8.5%	?	36.6*	12.1%[38.3 µM]	2.8%	?	?	8.91µM*
CCCCN1CCC[C@H]1CNC(=O)c1cc(C#N)c2ccccc2c1OC	.	7.0	.	.	-5.9%	-8.3	.	.	.	.	.

Screening data deposited in PubChem BioAssay by National Center for Advancing Translational Sciences (NCATS).
